This passage reports composite z-score, z-score and composite Z-score results from PubChem BioAssay.

Molecules are shown by their SMILES. Active and inactive are the calls of the source.

Experiment [1] deals with Human papillomavirus type 1a protein E7 (residues 44-93). The experiment is described as follows: small molecules binding HPV E7 44-93 – biochemical, small-molecule microarray, residues 44-93, 635 nm fluorescence, primary screen (AID 1108).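 Also: E7 fragment applied at 1 µg/mL in TBST for 1 h at 4 C; score combines spot fluorescence with its signal to noise ratio.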 Conditions: fluorescence 635 nm, higher = more signal.
Experiment [2] in a line: hepatitis C replication reporter changes, two-sided – Huh7 cells, luciferase reporter, HCV replication inhibitor project, primary screen (AID 1109).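 Also: huh7 hepatoma cells harbouring a luciferase neomycin HCV replicon reporter; luciferase luminescence as measure of HCV replicon replication; test concentration not given here.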 To be noted: Huh7 HCV replicon luciferase reporter, 48 h; higher = more signal. For orientation: A reporter such as luciferase makes a cellular process visible.
The target of experiment [3] is Left-right determination factor 2 (Homo sapiens) (UniProt O00292). In words: small molecules binding LEFTY2 protein – biochemical, small-molecule microarray, 635 nm fluorescence scan, primary screen (AID 1110). To be noted: higher = more signal.
Chain of Left-right determination factor 2 (Homo sapiens) (O00292 whole entry, looked up): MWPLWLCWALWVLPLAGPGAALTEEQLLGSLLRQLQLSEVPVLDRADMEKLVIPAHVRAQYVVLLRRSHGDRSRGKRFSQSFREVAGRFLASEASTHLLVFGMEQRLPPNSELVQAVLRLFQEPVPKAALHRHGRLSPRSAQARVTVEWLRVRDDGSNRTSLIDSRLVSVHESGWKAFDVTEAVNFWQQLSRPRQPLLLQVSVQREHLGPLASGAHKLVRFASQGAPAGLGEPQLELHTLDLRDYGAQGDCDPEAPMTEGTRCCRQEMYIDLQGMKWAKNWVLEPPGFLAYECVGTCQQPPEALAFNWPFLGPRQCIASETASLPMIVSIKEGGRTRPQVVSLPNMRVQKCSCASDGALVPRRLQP
In experiment [4] the target is Calmodulin-1 (Homo sapiens) (UniProt P0DP23). In words: small molecules binding calmodulin-1 with EGTA – biochemical, small-molecule microarray, Cy5-labelled CALM1, profiling panel (AID 1111).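 Also: labelled calmodulin applied in Tris saline Tween buffer holding calcium plus EGTA and DTT.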 Conditions: Cy5-CALM1 binding fluorescence, higher = more signal.
For experiment [5] the target is unchanged. The experiment is described as follows: small molecules binding Ca-loaded calmodulin-1 – biochemical, small-molecule microarray, Cy5-labelled CALM1, plus calcium, artefact control for SMM control-protein annotation, profiling panel (AID 1112).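 Also: score merges spot fluorescence with signal to noise from triplicate slides.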 To be noted: Cy5-CALM1 binding fluorescence, higher = more signal.
The nature of experiment [6]: probe aWnt5a binding to arrayed compounds – biochemical, biotinylated probe, 635/667 nm fluorescence, primary screen (AID 1113).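 Also: score merges 667 nm fluorescence intensity with signal-to-noise per printed feature.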 To be noted: small-molecule microarray, higher = more signal.
A short description of experiment [7]: probe aShh binding to arrayed compounds – biochemical, biotinylated probe, 635/667 nm fluorescence, primary screen (AID 1114).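 Also: probe is biotin-labelled aShh protein from a stem cell growth factor screen; measures binding of labelled protein to compounds printed on the slide; score merges feature fluorescence at 667 nm with signal-to-noise.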 Conditions: small-molecule microarray, higher = more signal.
A short description of experiment [8]: probe aNog binding to arrayed compounds – biochemical, biotinylated probe, 635/667 nm fluorescence, primary screen (AID 1115).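 Also: probe is biotinylated aNog protein used at 0.15 µg/mL for 1 h at 4 C; z-score combines 667 nm fluorescence of each spot with its signal to noise.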 Conditions: small-molecule microarray, higher = more signal.
Experiment [9] has as its target Torsin-1A-interacting protein 1 (Homo sapiens) (UniProt Q5JTV8). The experiment is described as follows: compound microarray binding of lysate hLAP1 – cell lysate, small-molecule microarray, COS7 lysate, 635/667 nm fluorescence, primary screen (AID 1116). Conditions: 635 nm fluorescence, higher = more signal.
In experiment [10] the target is Alpha-bungarotoxin (Bungarus multicinctus) (UniProt P60615). In words: compounds binding labelled alpha-BTX control protein – biochemical, small-molecule microarray, Alexa647 label, 635/667 nm fluorescence, artefact control for SMM control protein annotation, profiling panel (AID 1117). To be noted: alpha-BTX-A647 binding fluorescence, higher = more signal.
Chain of Alpha-bungarotoxin (Bungarus multicinctus) (P60615 whole entry, looked up): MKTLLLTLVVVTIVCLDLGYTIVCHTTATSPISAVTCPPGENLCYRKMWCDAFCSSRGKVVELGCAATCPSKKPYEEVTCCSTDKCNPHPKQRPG
For another experiment, the target named is Albumin (Bos taurus) (UniProt P02769). The experiment is described as follows: compounds binding labelled BSA control protein – biochemical, small-molecule microarray, Alexa647 label, 635/667 nm fluorescence, artefact control for SMM control protein annotation, profiling panel (AID 1118).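 Also: score merges 667 nm emission intensity and signal-to-noise per printed compound spot.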 To be noted: BSA-A647 binding, fluorescence 635 nm, higher = more signal.
Chain of Albumin (Bos taurus) (P02769 whole entry, looked up): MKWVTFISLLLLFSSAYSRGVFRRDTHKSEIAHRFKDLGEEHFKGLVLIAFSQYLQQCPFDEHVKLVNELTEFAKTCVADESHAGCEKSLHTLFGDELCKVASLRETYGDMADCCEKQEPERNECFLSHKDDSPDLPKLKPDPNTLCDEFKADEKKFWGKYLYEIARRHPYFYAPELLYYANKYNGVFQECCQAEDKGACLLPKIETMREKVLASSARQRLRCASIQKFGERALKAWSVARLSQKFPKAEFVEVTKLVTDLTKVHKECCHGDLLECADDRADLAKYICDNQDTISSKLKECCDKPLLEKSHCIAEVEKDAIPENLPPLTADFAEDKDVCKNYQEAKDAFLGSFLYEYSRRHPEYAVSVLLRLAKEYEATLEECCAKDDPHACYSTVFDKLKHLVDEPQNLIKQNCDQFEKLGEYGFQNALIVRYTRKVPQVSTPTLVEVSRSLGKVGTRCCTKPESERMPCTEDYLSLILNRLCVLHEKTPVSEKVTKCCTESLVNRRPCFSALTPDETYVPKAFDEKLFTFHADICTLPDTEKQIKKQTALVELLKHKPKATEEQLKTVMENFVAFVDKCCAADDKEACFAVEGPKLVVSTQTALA

The nature of experiment [11]: probe aXIP binding to arrayed compounds – biochemical, NeuroSMM set, 635/667 nm fluorescence, primary screen (AID 1119).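 Also: probe is the protein aXip251-270 applied at 1 µg/mL to compound-printed slides; binding of probe to printed compounds measured as 667 nm fluorescence plus signal to noise.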 Conditions: small-molecule microarray, higher = more signal, called active from +8 up or from −8 down.
Experiment [12] in a line: probe aNOTCH3 binding on compound microarray – biochemical, small-molecule microarray, 635/667 nm fluorescence, primary screen (AID 1120).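 Also: probe is a biotin-tagged antibody raised against NOTCH3 rather than NOTCH3 protein; score merges spot fluorescence near 667 nm with spot signal to noise.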 To be noted: higher = more signal.
A short description of experiment [13]: probe aNOTCH2 binding on compound microarray – biochemical, small-molecule microarray, 635/667 nm fluorescence, primary screen (AID 1121).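 Also: score merges feature fluorescence read at 667 nm with its signal to noise.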 To be noted: higher = more signal.
Experiment [14] deals with Carbonic anhydrase 2 (Homo sapiens) (UniProt P00918). In words: compounds binding carbonic anhydrase 2 – biochemical, small-molecule microarray, Alexa647-labelled CAII, profiling panel (AID 1122). To be noted: CAII-A647 binding fluorescence, higher = more signal.
A short description of experiment [15]: COS7 lysate on small-molecule microarray, probe aHis, 635 nm (AID 1123).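 Also: z-score combines 667nm fluorescence intensity with signal-to-noise per printed compound spot.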 Conditions: COS7 cell lysate, fluorescence, higher = more signal.
Experiment [16] in a line: probe aLAP1 signal on lysate-treated microarray – cell lysate, small-molecule microarray, COS7 lysate, primary screen (AID 1124).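 Also: lysate comes from COS7 cells expressing LAP1 and is applied at 0.3 µg/mL; score merges spot fluorescence near 667 nm with signal-to-noise over triplicate slides.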 To be noted: probe aLAP1, fluorescence, higher = more signal.
Another experiment concerns Sam68 (KHDRBS1). In words: compounds binding KHDRBS1 protein – biochemical, small-molecule microarray, 635 nm fluorescence, primary screen (AID 1125).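 Also: score merges 667 nm channel intensity with signal to noise over triplicate slides.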 Conditions: higher = more signal.
In experiment [17] the test system is Chordin-like protein 2 (CHRDL2). The experiment is described as follows: compounds binding chordin-like 2 – biochemical, small-molecule microarray, 635 nm fluorescence, primary screen (AID 1126).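 Also: printed compound slides probed with Chrdl2 protein at 4 µg/mL for 1 h at 4 C; score merges 667 nm emission intensity with signal to noise over three replicate slides.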 Conditions: fluorescence 635 nm, higher = more signal.
Experiment [18] has as its target Concanavalin-A (Canavalia ensiformis) (UniProt P02866). In words: compounds binding concanavalin A lectin – biochemical, small-molecule microarray, Alexa647 label, 635 nm, artefact control for SMM control protein annotation, primary screen (AID 1127).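 Also: z combines 667 nm emission intensity with signal-to-noise across three replicate slides.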 To be noted: ConA-A647 binding fluorescence, higher = more signal.

Chain of Torsin-1A-interacting protein 1 (Homo sapiens) (Q5JTV8 whole entry, looked up): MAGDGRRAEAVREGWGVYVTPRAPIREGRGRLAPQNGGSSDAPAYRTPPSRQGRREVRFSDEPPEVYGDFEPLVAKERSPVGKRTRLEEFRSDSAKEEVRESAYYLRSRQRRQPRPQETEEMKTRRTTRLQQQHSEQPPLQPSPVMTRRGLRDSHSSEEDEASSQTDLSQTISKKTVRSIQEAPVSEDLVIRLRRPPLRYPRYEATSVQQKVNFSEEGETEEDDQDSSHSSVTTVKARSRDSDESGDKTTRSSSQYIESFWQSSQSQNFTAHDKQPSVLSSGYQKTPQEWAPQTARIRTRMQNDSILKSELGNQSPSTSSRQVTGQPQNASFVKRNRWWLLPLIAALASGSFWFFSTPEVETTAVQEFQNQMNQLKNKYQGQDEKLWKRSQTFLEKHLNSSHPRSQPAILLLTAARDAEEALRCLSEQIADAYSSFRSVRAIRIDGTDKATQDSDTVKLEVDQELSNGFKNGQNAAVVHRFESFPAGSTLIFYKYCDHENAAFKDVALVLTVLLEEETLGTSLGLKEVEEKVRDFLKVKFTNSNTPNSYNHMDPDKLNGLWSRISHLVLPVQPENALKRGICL
Chain of Concanavalin-A (Canavalia ensiformis) (P02866 whole entry, looked up): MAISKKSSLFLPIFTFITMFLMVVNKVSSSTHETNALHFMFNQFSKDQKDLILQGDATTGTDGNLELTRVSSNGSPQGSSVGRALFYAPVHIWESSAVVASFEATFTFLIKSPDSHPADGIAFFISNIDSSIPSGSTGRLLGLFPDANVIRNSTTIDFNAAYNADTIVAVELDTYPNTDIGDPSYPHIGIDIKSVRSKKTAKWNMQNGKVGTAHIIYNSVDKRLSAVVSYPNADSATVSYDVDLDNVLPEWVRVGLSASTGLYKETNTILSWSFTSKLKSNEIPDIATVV

In the case of `COCCOC(=O)N1C(=O)[C@@]2(c3cc(C#CCC(C(=O)OC)C(=O)OC)ccc31)[C@H](C(N)=O)[C@H]1C(=O)O[C@H](c3ccccc3)[C@H](c3ccccc3)N1[C@@H]2c1ccc(OCCO)cc1`, the composite z-score in [1] was 1.43; in [3], 0.705; in experiment [4] it was 1.27; in [5], -0.27; in experiment [6], -0.0161; in experiment [7], 0.184. Moreover, the composite z-score in experiment [8] was 0.177; in experiment [9], 0.775; in experiment [10], 1.44; in the experiment with Albumin (Bos taurus), 0.483; in experiment [12], 0.0271; in [13] it was -0.0984. In addition, the composite z-score in [14] worked out at 0.565; in experiment [15], 1.87; in experiment [16] it was 0.307; with Sam68 (KHDRBS1), 1.29; in [17], 0.519; in experiment [18] it was 1.07. The compound further showed a z-score in experiment [2] of -1.88. Further, in [11], the composite Z-score was -0.0102 (inactive).

With `CN(C)CCCCNC(=O)[C@H]1C[C@H]2C(=O)N[C@@H](Cc3ccccc3)C(=O)N2[C@H]1c1cccc(OCCO)c1`, the composite z-score in experiment [1] is -1.49; in [3], 0.0071; in experiment [4], -0.545; in experiment [5], 0.0005; in experiment [6], -0.217; in experiment [7], 0.251. Besides, the composite z-score was -0.338 in experiment [8]; 0.0886 in experiment [9]; 0.336 in [10]; -0.598 in the experiment with Albumin (Bos taurus); -0.199 in [12]; -0.117 in experiment [13]. Further, the composite z-score in [14] was 0.627; in experiment [15] it was -0.185; in experiment [16], -0.507; in the experiment with Sam68 (KHDRBS1), -1.16; in experiment [17] it was 0.739; in experiment [18], 0.696. Also, the z-score in experiment [2] was -0.251. Moreover, in experiment [11], the composite Z-score is -0.162 (inactive).

Regarding `COCCOC(=O)N1C(=O)[C@@]2(c3cc(C#CCC(C(=O)OC)C(=O)OC)ccc31)[C@H](C(=O)N1CCc3cc(OC)c(OC)cc3C1)[C@H]1C(=O)O[C@H](c3ccccc3)[C@H](c3ccccc3)N1[C@@H]2c1ccc(O)cc1`, the composite z-score in [1] is 1.4; in experiment [3] it was 1.17; in experiment [4] it was 0.442; in [5], -0.406; in [6], 0.0718; in [7], 0.0326. Further, the composite z-score was -0.537 in experiment [8]; 0.965 in experiment [9]; 0.906 in experiment [10]; -0.129 with Albumin (Bos taurus); 0.23 in [12]; -0.0715 in experiment [13]. Also, the composite z-score in [14] was 0.213; in experiment [15], 1.72; in experiment [16], 0.617; in the experiment with Sam68 (KHDRBS1), 1.17; in [17], 1.05; in [18] it was 0.919. The compound also displayed a z-score in experiment [2] of -0.649. Moreover, the composite Z-score in experiment [11] is 0.131 (inactive).

Take `CCCCC(O)C1C=CC2C(=O)NC(=O)C2N1Nc1ccc(Cl)cc1Cl` (stereo not given): the composite z-score in [1] was 0.694; in [3], -1.11; in experiment [4], 0.436; in experiment [5] it was 0.476; in [6], 0.0915; in experiment [7], 0.0483. The composite z-score in experiment [8] was 1.31; in experiment [9], -0.0411; in experiment [10], 1.1; in the experiment with Albumin (Bos taurus), 0.891; in experiment [12] it was 0.23; in experiment [13], 0.0264. The composite z-score in experiment [14] is 0.253; in experiment [15] it was 2.54; in [16] it was 0.0614; in the experiment on Sam68 (KHDRBS1), 0.0434; in experiment [17], -0.452; in experiment [18], 0.255. In experiment [2], this compound showed a z-score of -1.12. For the same compound, the composite Z-score in [11] was 0.593 (inactive).

Regarding `C=C(COC)C(=O)CC[C@@H](OC(=O)c1cccnc1)c1cccc(OCCO)c1`, the composite z-score is 0.743 in [1]; -0.116 in [3]; -0.725 in experiment [4]; -0.89 in experiment [5]; -0.0731 in experiment [6]; 0.0121 in experiment [7]. The composite z-score in [8] was 1.09; in experiment [9], 0.295; in [10] it was -0.101; in the experiment with Albumin (Bos taurus), 0.0464; in experiment [12], 0.158; in experiment [13] it was -0.107. The composite z-score in experiment [14] is 0.75; in [15], 0.148; in [16], -0.292; in the experiment with Sam68 (KHDRBS1), 0.804; in [17] it was 0.423; in experiment [18], -0.095. The compound further displayed a z-score in experiment [2] of -1.64. For the same compound, the composite Z-score in experiment [11] is -0.239 (inactive).

Take `CCOC(=O)C[C@H]1[C@H](OC(=O)c2ccc(-c3ccccc3)cc2)[C@@H](NC(=O)CC(C)C)c2cc(OCCCO)ccc2N1C(=O)Cc1ccc(OC)cc1`: the composite z-score in [1] is 0.157; in [3], 0.141; in experiment [4], 1.05; in experiment [5], 0.335; in experiment [6], -0.0523; in experiment [7], -0.2. For the same compound, the composite z-score was -0.126 in experiment [8]; 0.418 in [9]; 0.446 in experiment [10]; 0.593 with Albumin (Bos taurus); 0.0582 in experiment [12]; 0.0426 in [13]. Besides, the composite z-score in experiment [14] is -0.0667; in [15], 0.179; in [16] it was 0.39; in the experiment with Sam68 (KHDRBS1), 0.309; in experiment [17], -0.213; in experiment [18], -0.286. The compound also registered a z-score in experiment [2] of -1.84. Also, in [11], the composite Z-score is -0.244 (inactive).
